For 39 sequences, binding signal results are on record in PMC7862700, “An all-to-all approach to the identification of sequence-specific readers for epigenetic DNA modifications on cytosine”.

In the first test the target is T1, ELK1 (Homo sapiens, UniProt P19419 1-428).
T1 sequence: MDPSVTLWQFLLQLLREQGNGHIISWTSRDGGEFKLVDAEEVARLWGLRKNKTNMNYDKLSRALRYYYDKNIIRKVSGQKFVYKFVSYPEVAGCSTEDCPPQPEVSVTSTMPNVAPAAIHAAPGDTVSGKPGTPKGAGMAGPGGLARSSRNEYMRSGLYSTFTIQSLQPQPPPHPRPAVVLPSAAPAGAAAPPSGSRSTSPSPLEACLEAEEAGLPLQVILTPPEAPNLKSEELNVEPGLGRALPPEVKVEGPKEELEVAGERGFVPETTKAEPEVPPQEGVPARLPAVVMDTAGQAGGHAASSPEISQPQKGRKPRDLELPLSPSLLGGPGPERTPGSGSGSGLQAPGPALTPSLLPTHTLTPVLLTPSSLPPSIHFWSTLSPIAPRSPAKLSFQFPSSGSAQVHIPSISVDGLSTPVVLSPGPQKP
Briefly: DAPPL (digital affinity profiling via proximity ligation, sequencing); 10 mM Tris-HCl pH 7.5, 50 mM NaCl, 1 mM DTT, 4% glycerol, room temperature, 30 min; GST-TFs on glutathione beads, 16-mer random dsDNA library, 0.1% formaldehyde crosslink after washing; high values mean tight binding. To be noted: protein: recombinant; tags: N-terminal GST; dsDNA, one strand shown. In short, it runs like this:
(§1)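 Pools were built from human transcription factors expressed in yeast as GST fusions, captured on glutathione beads and DNA-barcoded, along with a tag-only sample. Incubation with 200 nmole of a 16-mer random double-stranded DNA library lasted 30 min at room temperature in Tris/NaCl/DTT/glycerol buffer, and was followed by washing, 0.1% formaldehyde crosslinking, proximity ligation, PCR amplification and Illumina NextSeq500 sequencing. Binding signal is the quotient of each hexamer's read frequency for a factor and its frequency for the tag-only sample.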
Turning to ACACAT, the binding signal is 1.25 fold enrichment (6-mer frequency, TF over GST control). On the same count and under the same terms, under CACTTG stands 1.48 fold enrichment (6-mer frequency, TF over GST control); under AACACG, 1.23 fold enrichment (6-mer frequency, TF over GST control); under ACATCA, 1.12 fold enrichment (6-mer frequency, TF over GST control). On the same count and under the same terms, under CAACCC stands 1.22 fold enrichment (6-mer frequency, TF over GST control); under TTTCAA, 1.23 fold enrichment (6-mer frequency, TF over GST control). Turning to CTGGTC, the binding signal was 1.23 fold enrichment (6-mer frequency, TF over GST control).

For the sequence TTACCG, the binding signal was 1.16 fold enrichment (6-mer frequency, TF over GST control). Same read-out and setting: under CTCGCC stands 1.38 fold enrichment (6-mer frequency, TF over GST control).

As for TCCCGT, the binding signal is 1.23 fold enrichment (6-mer frequency, TF over GST control). The same measure, in the same setting: in the case of CTCGAA it was 1.12 fold enrichment (6-mer frequency, TF over GST control); in that of CATGCT, 1.2 fold enrichment (6-mer frequency, TF over GST control). The same measure, in the same setting: under GTCACT stands 1.07 fold enrichment (6-mer frequency, TF over GST control); under ATCTTT, 1.24 fold enrichment (6-mer frequency, TF over GST control); under TTATTC, 1.41 fold enrichment (6-mer frequency, TF over GST control).

Consider TCATCA, for which the binding signal is 1.16 fold enrichment (6-mer frequency, TF over GST control). In the case of GCACTG, the binding signal was 1.12 fold enrichment (6-mer frequency, TF over GST control). Same read-out and setting: in the case of ATGTAT it was 1.32 fold enrichment (6-mer frequency, TF over GST control); in that of CCCTAA, 1.19 fold enrichment (6-mer frequency, TF over GST control); in that of CTCAGC, 1.22 fold enrichment (6-mer frequency, TF over GST control).

The next test deals with T2, GABPA (Homo sapiens, UniProt Q06546 1-454).
T2 sequence: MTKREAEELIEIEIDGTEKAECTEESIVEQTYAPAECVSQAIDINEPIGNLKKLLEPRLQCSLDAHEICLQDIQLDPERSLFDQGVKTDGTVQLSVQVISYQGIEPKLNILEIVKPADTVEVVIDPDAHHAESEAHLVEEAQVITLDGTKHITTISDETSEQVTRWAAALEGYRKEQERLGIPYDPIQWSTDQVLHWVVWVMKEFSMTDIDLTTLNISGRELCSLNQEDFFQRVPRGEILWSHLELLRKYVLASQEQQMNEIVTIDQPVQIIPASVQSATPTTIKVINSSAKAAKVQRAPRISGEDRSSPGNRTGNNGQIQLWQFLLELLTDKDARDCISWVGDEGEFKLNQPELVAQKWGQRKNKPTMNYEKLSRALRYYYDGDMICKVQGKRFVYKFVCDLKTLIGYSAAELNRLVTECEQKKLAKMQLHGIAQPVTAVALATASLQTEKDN
The description is as above. To be noted: protein: recombinant; tags: N-terminal GST; dsDNA, one strand shown. In outline: as §1
Consider CGACTT, for which the binding signal was 1.58 fold enrichment (6-mer frequency, TF over GST control). TTTTAG: the binding signal is 1.19 fold enrichment (6-mer frequency, TF over GST control). As to CAATGC, the binding signal is 1.21 fold enrichment (6-mer frequency, TF over GST control). On to ACCCCC, for which the binding signal is 1.21 fold enrichment (6-mer frequency, TF over GST control).

As to CACCAC, the binding signal was 1.23 fold enrichment (6-mer frequency, TF over GST control).

As to AAATAG, the binding signal was 1.12 fold enrichment (6-mer frequency, TF over GST control).

Consider ACTCCC, for which the binding signal is 1.42 fold enrichment (6-mer frequency, TF over GST control).

In the case of TACTAA, the binding signal was 1.36 fold enrichment (6-mer frequency, TF over GST control). Same read-out and setting: in the case of AACGAC it was 1.18 fold enrichment (6-mer frequency, TF over GST control). Turning to AAGCGC, the binding signal was 1.12 fold enrichment (6-mer frequency, TF over GST control).

Consider CGCTAC, for which the binding signal was 1.25 fold enrichment (6-mer frequency, TF over GST control). Regarding CACTGC, the binding signal is 1.32 fold enrichment (6-mer frequency, TF over GST control).

As for GTCCAC, the binding signal was 1.11 fold enrichment (6-mer frequency, TF over GST control). On the same count and under the same terms, in the case of ATGGAA it was 1.18 fold enrichment (6-mer frequency, TF over GST control); in that of GATACG, 1.12 fold enrichment (6-mer frequency, TF over GST control); in that of CATGGT, 1.29 fold enrichment (6-mer frequency, TF over GST control). On the same count and under the same terms, under TATGGT stands 1.32 fold enrichment (6-mer frequency, TF over GST control); under TCCCCA, 1.21 fold enrichment (6-mer frequency, TF over GST control); under GTTCAT, 1.19 fold enrichment (6-mer frequency, TF over GST control). For ACACAT, the binding signal is 1.17 fold enrichment (6-mer frequency, TF over GST control). The same measure, in the same setting: under CACTTG stands 1.32 fold enrichment (6-mer frequency, TF over GST control). With AACACG, the binding signal is 1.1 fold enrichment (6-mer frequency, TF over GST control). The same measure, in the same setting: in the case of ACATCA it was 1.09 fold enrichment (6-mer frequency, TF over GST control); in that of CAACCC, 1.27 fold enrichment (6-mer frequency, TF over GST control). Turning to TTTCAA, the binding signal was 1.31 fold enrichment (6-mer frequency, TF over GST control).

As for CTGGTC, the binding signal is 1.25 fold enrichment (6-mer frequency, TF over GST control). Still for that read-out and setting: under TTACCG stands 1.12 fold enrichment (6-mer frequency, TF over GST control); under CTCGCC, 1.26 fold enrichment (6-mer frequency, TF over GST control). As for TCCCGT, the binding signal was 1.26 fold enrichment (6-mer frequency, TF over GST control). Same read-out and setting: under CTCGAA stands 1.26 fold enrichment (6-mer frequency, TF over GST control); under CATGCT, 1.21 fold enrichment (6-mer frequency, TF over GST control). As to GTCACT, the binding signal was 1.08 fold enrichment (6-mer frequency, TF over GST control).

For ATCTTT, the binding signal is 1.22 fold enrichment (6-mer frequency, TF over GST control). Turning to TTATTC, the binding signal was 1.38 fold enrichment (6-mer frequency, TF over GST control). Still for that read-out and setting: in the case of TCATCA it was 1.17 fold enrichment (6-mer frequency, TF over GST control). Consider GCACTG, for which the binding signal was 1.14 fold enrichment (6-mer frequency, TF over GST control). Still for that read-out and setting: under ATGTAT stands 1.27 fold enrichment (6-mer frequency, TF over GST control). Regarding CCCTAA, the binding signal was 1.15 fold enrichment (6-mer frequency, TF over GST control). Regarding CTCAGC, the binding signal is 1.38 fold enrichment (6-mer frequency, TF over GST control).
